Test results taken from PubChem BioAssay AID2283149 (EPA ToxCast).
Records with an inconclusive call do not appear. Active and inactive are the calls of the source. How the source made its calls: active means hit-call score of the fitted dose curve at least 0.9, where 1 is the maximum; inconclusive means response in the unintended direction; inactive means score below 0.9.

Biological target: human Casein Kinase 1-alpha (CK1a), CSNK1A1 (gene 1452) (UniProt P48729)
Test: NVS_ENZ_hCK1a: NovaScreen (NVS) Enzymatic Assay for human Casein Kinase 1-alpha (CK1a)
Protocol: NVS_ENZ_hCK1a is a biochemical, single-readout assay that uses extracted gene-proteins in a cell-free assay. Measurements were taken 1 hour after chemical dosing in a 384-well plate.NVS_ENZ_hCK1a is one of one assay component(s) measured or calculated from the NVS_ENZ_hCK1a assay. It is designed to make measurements of enzyme activity, a form of enzyme reporter, as detected with fluorescence intensity signals by Fluorescence and electrophoretic mobility shift technology.Data from the assay component NVS_ENZ_hCK1a was analyzed into 1 assay endpoint. This assay endpoint, NVS_ENZ_hCK1a, was analyzed in the positive analysis fitting direction relative to DMSO as the negative control and baseline of activity. Using a type of enzyme reporter, loss-of-signal activity can be used to understand changes in the enzymatic activity as they relate to the gene CSNK1A1. Furthermore, this assay endpoint can be referred to as a primary readout, because this assay has produced multiple assay endpoints where this one serves a enzymatic activity function. To generalize the intended target to other relatable targets, this assay endpoint is annotated to the kinase intended target family, where the subfamily is serine/threonine kinase.
Binding assays used specific radioligands (tritiated, iodinated) with non-radioactive competitive displacement ligands in agonist or antagonist protocols (as indicated) and various reference compounds and inhibitors to titrate specific binding to receptors and transporters. Most enzyme assays (CYPs, kinases, phosphatases, proteases, HDACs) used recombinant protein and specific substrates (fluorescence mostly, some colorimetric and radioactive) and inhibitors, followed by a biochemical separation of substrate and product. All assays for the biochemical HTS were initially run in duplicate at a single concentration (10 uM for CYP450 assays and 25 uM for all others). Assay-chemical combinations meeting a pre-defined threshold (e.g., 30% inhibition and other criteria defined below) were then run in singleton concentration-response format with maximum concentration of 20 uM for CYPs and 50 uM for all others. Each assay was run with positive and negative controls, and concurrent controls on every plate. The follow-up (secondary) screen tested active chemical-pairs in concentration series, as well as a few additional assays not tested in the primary screen, some selected negative inactives, and several cases re-run in the concentration series for confirmatory purposes.

human Casein Kinase 1-alpha (CK1a), CSNK1A1 (gene 1452), sequence (P48729 whole entry, looked up): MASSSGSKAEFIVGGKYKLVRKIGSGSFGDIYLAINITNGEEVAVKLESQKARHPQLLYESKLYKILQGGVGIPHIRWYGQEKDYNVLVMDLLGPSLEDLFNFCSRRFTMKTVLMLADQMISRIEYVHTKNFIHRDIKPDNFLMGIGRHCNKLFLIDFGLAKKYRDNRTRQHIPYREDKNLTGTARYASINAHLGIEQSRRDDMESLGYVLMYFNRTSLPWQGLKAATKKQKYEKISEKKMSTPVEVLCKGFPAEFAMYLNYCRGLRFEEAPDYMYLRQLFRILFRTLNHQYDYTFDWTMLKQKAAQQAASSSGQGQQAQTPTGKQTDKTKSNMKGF

Question: With `S=C([S-])NCCNC(=S)[S-].[Mn+2]` as the molecule, how does the AC50 read?
Answer: 19.4 µM (active)

Question: How did the outcome turn out when `N#CSCSC#N` was run?
Answer: inactive

Question: `O=S(=O)(O)C(F)(F)C(F)(F)C(F)(F)C(F)(F)C(F)(F)C(F)(F)C(F)(F)C(F)(F)F` was tested. Which AC50 did it give?
Answer: 21.1 µM (active)

Question: `CN(C)[C@@H]1C(=O)C(C(N)=O)=C(O)[C@@]2(O)C(=O)C3=C(O)c4c(O)cccc4[C@@](C)(O)[C@H]3[C@H](O)[C@@H]12` was tested. Which AC50 did it give?
Answer: 36.4 µM (active)

Question: `Nc1nc(N)nc(NC2CC2)n1` was tested. Which outcome did it give?
Answer: inactive

Question: For `O=C(O)C1(C(=O)Nc2ccc(Cl)cc2Cl)CC1`, which AC50 is on record?
Answer: 8.67 µM (active)

Question: For `O=C(Nc1ccc([N+](=O)[O-])cc1Cl)c1cc(Cl)ccc1O`, which outcome is on record?
Answer: inactive

Question: `CO/C=C(/C(=O)OC)c1ccccc1Oc1cc(Oc2ccccc2C#N)ncn1` was tested. Which outcome did it give?
Answer: inactive

Question: Which AC50 does the source give for `S=C(S)NCCNC(=S)S.[Mn+2].[S-]C([S-])=NCCN=C([S-])[S-].[Zn+2]` here?
Answer: 9.19 µM (active)
